Measurements reported in PubChem BioAssay (NCATS).
Results filed as inconclusive are left out. Active and inactive are the calls of the source. Unless noted, calls follow the shape of the dose curve; as a rule, active = well fitted inhibition curve with a large enough effect; inconclusive = small, poorly fitted or top-dose-only effect; inactive = flat fitted curve, though single readings scatter.

What was measured:
[1] = S16 Schwann cell PMP22 intronic element beta-lactamase assay (AID 624044; calls by dose curve;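 also: 0% = DMSO and -100% = potassium clavulanate positive control; nearly all actives have a fitted effect of over 15% in size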); details: S16 rat Schwann cells, PMP22 element beta-lactamase FRET, 24 h; ratio activity, negative = inhibition: at 38.3 µM (top of the series) unless noted
Procedure, shortened: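 Beta-lactamase reporter under a PMP22 intronic regulatory element in stable S16 rat Schwann cells; 24 h compound exposure. 460 nm blue signal normalized between DMSO (0%) and potassium clavulanate, with 535 nm FRET tracking viability; curves classed by r2 and response.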

[2] = system: 7G8; experiment: qHTS profiling for inhibitors of Plasmodium falciparum proliferation (AID 504749);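 also: 0% = DMSO vehicle and full inhibition = artemisinin control; nearly all actives have a fitted effect of over 60% in size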; details: P. falciparum in erythrocytes, SYBR Green DNA, 72 h; series mostly up to 12.8 µM
Procedure, shortened: (§1)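 SYBR Green fluorescence (ex 485 nm, em 535 nm) reports parasite DNA after 72 h compound exposure of infected red cells at 0.3% parasitemia, 2.5% hematocrit; signal normalized to 0.29 uM artemisinin and vehicle wells.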

[3] = system: CP211; experiment: as above; details: P. falciparum in erythrocytes, SYBR Green DNA, 72 h; series mostly up to 28.7 µM
Procedure, shortened: as §1

[4] = system: CP269; experiment: as above; details: P. falciparum in erythrocytes, SYBR Green DNA, 72 h; series mostly up to 28.7 µM
Procedure, shortened: as §1

[5] = system: CP291; experiment: as above; details: P. falciparum in erythrocytes, SYBR Green DNA, 72 h; series mostly up to 28.7 µM
Procedure, shortened: as §1

[6] = system: CP315; experiment: as above; details: P. falciparum in erythrocytes, SYBR Green DNA, 72 h; series mostly up to 28.7 µM
Procedure, shortened: as §1

[7] = system: CP325; experiment: as above; details: P. falciparum in erythrocytes, SYBR Green DNA, 72 h; series mostly up to 28.7 µM
Procedure, shortened: as §1

[8] = system: CP329; experiment: as above; details: P. falciparum in erythrocytes, SYBR Green DNA, 72 h; series mostly up to 28.7 µM
Procedure, shortened: as §1

[9] = system: DIV14; experiment: as above; details: P. falciparum in erythrocytes, SYBR Green DNA, 72 h; series mostly up to 28.7 µM
Procedure, shortened: as §1

[10] = system: DIV17; experiment: as above; details: P. falciparum in erythrocytes, SYBR Green DNA, 72 h; series mostly up to 28.7 µM
Procedure, shortened: as §1

[11] = system: PC26; experiment: as above; details: P. falciparum in erythrocytes, SYBR Green DNA, 72 h; series mostly up to 28.7 µM
Procedure, shortened: as §1

[12] = biological target: Androgen receptor (Homo sapiens) (UniProt P10275); experiment: qHTS assay for small molecule agonists of androgen receptor signaling (AID 588515; active = well fitted curve in the direction sought with a large enough effect in the signal ratio, with a control signal flat; the % refers to the signal ratio; also: % is scaled to controls: 0 for no effect and ±100 for the full control effect); details: AR-UAS-bla HEK293, beta-lactamase ratio, agonist 16 h; stronger effect = higher value
Procedure, shortened: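 Stimulation of an AR-responsive β-lactamase reporter in GripTite HEK293 cells was measured after 16 h compound exposure at 37 °C, via CCF4 fluorescence after 2 h RT. EC50 from Hill fits, normalized to R1881 at 30 nM.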

[13] = biological target: Androgen receptor (Homo sapiens) (UniProt P10275); experiment: qHTS assay for small molecule antagonists of androgen receptor signaling (AID 588516; active = well fitted curve in the direction sought with a large enough effect in the signal ratio, with a control signal flat, not every such curve was filed as active; the % refers to the signal ratio; also: % is scaled to controls: 0 for no effect and ±100 for the full control effect); details: AR-UAS-bla HEK293, beta-lactamase ratio, antagonist mode, 16 h; series mostly up to 76.8 µM
Procedure, shortened: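 Antagonist-mode qHTS: inhibition of R1881 (10 nM)-driven beta-lactamase expression in GripTite HEK 293 cells is measured after 16 h; values are Hill-derived IC50s normalized between R1881 and DMSO wells.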

Chain of Androgen receptor (Homo sapiens) (P10275 whole entry, looked up): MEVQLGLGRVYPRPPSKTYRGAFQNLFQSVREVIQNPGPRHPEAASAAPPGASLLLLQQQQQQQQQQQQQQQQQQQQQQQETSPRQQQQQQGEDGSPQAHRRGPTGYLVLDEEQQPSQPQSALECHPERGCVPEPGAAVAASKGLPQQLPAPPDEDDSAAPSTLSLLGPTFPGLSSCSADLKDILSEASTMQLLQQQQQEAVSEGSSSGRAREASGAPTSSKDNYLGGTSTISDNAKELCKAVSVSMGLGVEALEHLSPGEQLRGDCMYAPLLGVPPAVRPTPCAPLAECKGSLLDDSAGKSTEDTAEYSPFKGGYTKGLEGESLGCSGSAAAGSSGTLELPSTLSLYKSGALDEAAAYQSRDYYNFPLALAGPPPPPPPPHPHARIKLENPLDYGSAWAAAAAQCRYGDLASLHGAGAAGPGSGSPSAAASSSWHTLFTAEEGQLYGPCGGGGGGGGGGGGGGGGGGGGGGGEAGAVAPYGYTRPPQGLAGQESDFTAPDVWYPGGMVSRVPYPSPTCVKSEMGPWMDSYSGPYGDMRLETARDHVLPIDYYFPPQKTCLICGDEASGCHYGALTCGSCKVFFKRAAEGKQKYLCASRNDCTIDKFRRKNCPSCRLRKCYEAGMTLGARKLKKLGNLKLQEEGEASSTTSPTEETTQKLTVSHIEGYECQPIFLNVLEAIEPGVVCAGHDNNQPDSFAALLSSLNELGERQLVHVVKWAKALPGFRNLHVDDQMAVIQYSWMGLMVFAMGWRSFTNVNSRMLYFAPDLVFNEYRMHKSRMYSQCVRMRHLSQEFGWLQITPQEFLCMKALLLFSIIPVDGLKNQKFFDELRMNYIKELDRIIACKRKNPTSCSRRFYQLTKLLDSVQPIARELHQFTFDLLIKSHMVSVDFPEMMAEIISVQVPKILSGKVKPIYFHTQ

C[N+]1([O-])[C@@H]2CC(OC(=O)[C@@H](CO)c3ccccc3)C[C@@H]1[C@H]1O[C@H]12 (stereo partly drawn)
inactive: Potency [1] | Potency [2] | Potency [3] | Potency [4] | Potency [5] | Potency [6] | Potency [7] | Potency [8] | Potency [9] | Potency [10] | Potency [11]

O=S1OCC2C(CO1)C1(Cl)C(Cl)=C(Cl)C2(Cl)C1(Cl)Cl (stereo not drawn)
inactive: activation [12] -11.1% | Potency [13]
